From the supplement of paper PMC10849652
About 7,900 targets were measured; listed, in parts, are those with a hit and a random draw of the rest. About 0.6% of all pairs of compound and target were hits.

Assays:
Test in all cases: log2 fold change, soluble protein after heating vs DMSO (PISA); higher = thermal stabilisation; K562 cells, 10 uM, 30 min; active = over 0.2 and 3.5 SD of the protein, either way, in both replicates (recomputed)
[1] = compound: C1=CC=C(C=C1)[C@H](COC2=CC3=C(C=C2)NC(=O)N3)NC(=O)C4=CC=CN(C4=O)CC5=CC(=C(C=C5)F)F
In short: (§1)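 Soluble protein was defined as the supernatant after 21,000xg for 90 min. It came from K562 cells at 2×10^6 cells/mL given 10 μM compound for 30 min, heated in aliquots for 3 min across 48°C-58°C, pooled, and extracted in PBS with 0.5% NP-40 at 4°C, and was quantified by TMTpro 16plex LC-MS/MS with equalised channel sums. Thermal stability against control samples, from duplicates, is reported as log2 fold change.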

[2] = compound: CC1=C(SC2=C1C(=N[C@H](C3=NN=C(N32)C)CC(=O)N)C4=CC=C(C=C4)Cl)C
In short: as §1

[3] = compound: CC1=C2C(=CC=C1)N=C(N(C2=O)C3=CC=CC=C3C)CN4C=NC5=C(N=CN=C54)N
In short: as §1

[4] = compound: Cc1sc2c(c1C)C(c1ccc(Cl)cc1)=N[C@@H](CC(=O)OC(C)(C)C)c1nnc(C)n1-2
In short: as §1

[5] = compound: c1ccc([C@@H]2C[C@H]2NC2CCNCC2)cc1
In short: as §1

Measured: log2 fold change

STK17B (UniProt O94768)
inactive: [1] 0.043

STRN (UniProt O43815)
inactive: [1] -0.025 | [2] 0.011 | [3] -0.003 | [4] -0.108 | [5] -0.017

SNRNP27 (UniProt Q8WVK2)
inactive: [1] 0.027 | [2] -0.058 | [3] 0.021 | [4] 0.023 | [5] 0.044

STARD3 (UniProt Q14849)
inactive: [1] 0.011 | [2] -0.036 | [3] 0.14 | [4] 0.066 | [5] -0.153

STAT5B (UniProt P51692)
inactive: [1] 0.036 | [2] 0.08 | [3] 0.05 | [4] 0.033 | [5] 0.052

TAMM41 isoform 3 (UniProt Q96BW9)
inactive: [1] -0.012 | [2] 0.1 | [3] 0.09 | [4] -0.06 | [5] 0.001

SMG1 (UniProt Q96Q15)
inactive: [1] -0.104 | [2] 0.003 | [3] -0.004 | [4] 0.02 | [5] -0.071

SORT1 (UniProt Q99523)
inactive: [1] 0.029 | [2] -0.01 | [3] -0.03 | [4] 0.027 | [5] 0.009

SREBF1 isoform 4 (UniProt P36956)
inactive: [1] 0.026

SLC35A1 (UniProt P78382)
inactive: [1] -0.046 | [2] -0.108 | [3] 0.05 | [4] -0.07 | [5] 0.013

SURF1 (UniProt Q15526)
inactive: [1] -0.015 | [2] -0.018 | [3] 0.15 | [4] -0.101 | [5] 0.063

SUPT16H (UniProt Q9Y5B9)
inactive: [1] -0.238 | [2] 0.023 | [3] 0.279 | [4] -0.106 | [5] -0.006

SPIRE1 (UniProt Q08AE8)
Sequence of UniProt Q08AE8 (Q08AE8 whole entry, looked up): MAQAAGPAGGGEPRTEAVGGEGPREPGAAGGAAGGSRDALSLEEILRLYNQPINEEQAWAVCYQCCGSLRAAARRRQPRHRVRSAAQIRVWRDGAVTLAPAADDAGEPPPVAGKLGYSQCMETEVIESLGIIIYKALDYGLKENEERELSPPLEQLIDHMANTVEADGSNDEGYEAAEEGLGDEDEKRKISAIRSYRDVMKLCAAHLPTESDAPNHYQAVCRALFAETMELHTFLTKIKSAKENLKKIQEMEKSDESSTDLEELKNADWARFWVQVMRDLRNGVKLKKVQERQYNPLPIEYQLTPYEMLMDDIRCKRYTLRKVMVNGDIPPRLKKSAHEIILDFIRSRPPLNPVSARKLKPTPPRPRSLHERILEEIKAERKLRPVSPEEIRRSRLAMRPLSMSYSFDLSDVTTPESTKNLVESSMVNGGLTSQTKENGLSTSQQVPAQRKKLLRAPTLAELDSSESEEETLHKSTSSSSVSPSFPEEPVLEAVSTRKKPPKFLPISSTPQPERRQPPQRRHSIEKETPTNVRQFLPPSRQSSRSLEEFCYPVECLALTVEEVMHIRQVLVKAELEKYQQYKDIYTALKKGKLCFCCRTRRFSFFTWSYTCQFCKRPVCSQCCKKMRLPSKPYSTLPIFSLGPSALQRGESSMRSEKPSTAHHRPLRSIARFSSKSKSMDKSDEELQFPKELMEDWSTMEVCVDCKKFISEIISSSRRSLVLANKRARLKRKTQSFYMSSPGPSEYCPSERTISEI
inactive: [1] 0.079 | [2] 0.002 | [3] 0.196 | [4] -0.01 | [5] 0.075

SNRPB2 (UniProt P08579)
inactive: [1] 0.083 | [2] 0.002 | [3] -0.044 | [4] 0.07 | [5] 0.02

SPECC1 (UniProt Q5M775)
Sequence of UniProt Q5M775 (Q5M775 whole entry, looked up): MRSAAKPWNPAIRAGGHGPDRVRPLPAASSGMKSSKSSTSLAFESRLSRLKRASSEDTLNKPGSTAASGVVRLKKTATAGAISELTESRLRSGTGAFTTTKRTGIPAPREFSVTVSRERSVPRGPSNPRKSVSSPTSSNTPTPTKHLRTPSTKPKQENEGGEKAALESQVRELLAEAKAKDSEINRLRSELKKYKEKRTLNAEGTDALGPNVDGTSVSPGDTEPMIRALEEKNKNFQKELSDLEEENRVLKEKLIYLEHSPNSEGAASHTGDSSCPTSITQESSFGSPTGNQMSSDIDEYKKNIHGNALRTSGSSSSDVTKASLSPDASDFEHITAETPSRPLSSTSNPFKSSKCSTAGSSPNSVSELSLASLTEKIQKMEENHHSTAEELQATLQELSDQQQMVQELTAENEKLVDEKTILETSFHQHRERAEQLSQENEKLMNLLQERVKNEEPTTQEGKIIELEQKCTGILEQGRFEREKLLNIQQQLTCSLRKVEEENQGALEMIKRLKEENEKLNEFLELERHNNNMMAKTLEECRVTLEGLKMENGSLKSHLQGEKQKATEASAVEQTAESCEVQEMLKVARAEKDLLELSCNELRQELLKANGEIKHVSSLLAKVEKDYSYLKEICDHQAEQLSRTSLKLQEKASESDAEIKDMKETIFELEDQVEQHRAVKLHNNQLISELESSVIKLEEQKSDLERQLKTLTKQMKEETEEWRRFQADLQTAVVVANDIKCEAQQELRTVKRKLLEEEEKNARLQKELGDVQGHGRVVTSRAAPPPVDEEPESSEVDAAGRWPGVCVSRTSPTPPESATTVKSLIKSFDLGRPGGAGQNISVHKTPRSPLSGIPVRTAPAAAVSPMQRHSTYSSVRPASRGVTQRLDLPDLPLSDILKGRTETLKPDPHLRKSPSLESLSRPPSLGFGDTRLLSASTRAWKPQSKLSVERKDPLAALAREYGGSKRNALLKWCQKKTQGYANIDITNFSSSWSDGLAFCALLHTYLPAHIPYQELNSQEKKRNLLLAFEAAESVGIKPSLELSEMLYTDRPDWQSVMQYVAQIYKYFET
inactive: [1] -0.017 | [2] -0.087 | [3] 0.105 | [4] -0.012 | [5] 0.037

TMBIM1 (UniProt Q969X1)
inactive: [1] 0.024 | [2] 0.206 | [3] 0.242 | [4] -0.005 | [5] 0.193

TELO2 (UniProt Q9Y4R8)
inactive: [1] -0.031 | [2] -0.05 | [3] 0.037 | [4] 0.039 | [5] 0.005

SLC4A2 (UniProt P04920)
inactive: [1] -0.042 | [2] 0.016 | [3] 0.019 | [4] -0.038 | [5] 0.088

TBCD (UniProt Q9BTW9)
Sequence of UniProt Q9BTW9 (Q9BTW9 whole entry, looked up): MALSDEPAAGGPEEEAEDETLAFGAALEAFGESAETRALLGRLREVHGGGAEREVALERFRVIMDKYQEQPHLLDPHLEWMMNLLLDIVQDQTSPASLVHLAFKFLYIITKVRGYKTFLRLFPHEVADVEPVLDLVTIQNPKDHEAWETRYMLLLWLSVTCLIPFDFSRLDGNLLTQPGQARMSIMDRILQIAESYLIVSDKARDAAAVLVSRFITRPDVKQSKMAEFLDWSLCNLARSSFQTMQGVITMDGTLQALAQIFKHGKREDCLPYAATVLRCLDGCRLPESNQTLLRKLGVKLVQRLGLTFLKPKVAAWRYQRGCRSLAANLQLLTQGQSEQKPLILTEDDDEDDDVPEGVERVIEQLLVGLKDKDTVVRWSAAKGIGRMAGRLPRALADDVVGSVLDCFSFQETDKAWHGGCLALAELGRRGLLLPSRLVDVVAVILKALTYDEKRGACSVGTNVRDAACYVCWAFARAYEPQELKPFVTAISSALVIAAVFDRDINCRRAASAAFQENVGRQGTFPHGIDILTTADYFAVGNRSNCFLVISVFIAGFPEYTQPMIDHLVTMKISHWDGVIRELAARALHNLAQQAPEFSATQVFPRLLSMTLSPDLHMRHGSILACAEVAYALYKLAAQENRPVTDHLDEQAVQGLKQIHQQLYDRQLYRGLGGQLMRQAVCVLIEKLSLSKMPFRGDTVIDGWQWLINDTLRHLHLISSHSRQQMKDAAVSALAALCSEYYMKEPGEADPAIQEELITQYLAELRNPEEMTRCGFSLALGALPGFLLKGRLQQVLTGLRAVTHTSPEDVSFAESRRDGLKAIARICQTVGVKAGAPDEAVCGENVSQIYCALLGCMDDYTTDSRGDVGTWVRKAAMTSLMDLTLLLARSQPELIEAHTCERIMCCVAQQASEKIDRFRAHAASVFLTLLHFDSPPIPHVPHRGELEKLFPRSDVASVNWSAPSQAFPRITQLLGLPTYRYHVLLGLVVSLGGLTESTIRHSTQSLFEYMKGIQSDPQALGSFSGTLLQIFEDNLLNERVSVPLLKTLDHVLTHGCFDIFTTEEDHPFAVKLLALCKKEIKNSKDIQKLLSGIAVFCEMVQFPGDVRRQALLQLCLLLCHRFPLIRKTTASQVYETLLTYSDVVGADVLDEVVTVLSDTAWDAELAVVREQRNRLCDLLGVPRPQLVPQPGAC
inactive: [1] -0.028 | [2] 0.03 | [3] 0.101 | [4] -0.004 | [5] -0.03

SLIRP (UniProt Q9GZT3)
inactive: [1] -0.038 | [2] -0.073 | [3] 0.01 | [4] -0.016 | [5] 0.042

SPG21 (UniProt Q9NZD8)
Sequence of UniProt Q9NZD8 (Q9NZD8 whole entry, looked up): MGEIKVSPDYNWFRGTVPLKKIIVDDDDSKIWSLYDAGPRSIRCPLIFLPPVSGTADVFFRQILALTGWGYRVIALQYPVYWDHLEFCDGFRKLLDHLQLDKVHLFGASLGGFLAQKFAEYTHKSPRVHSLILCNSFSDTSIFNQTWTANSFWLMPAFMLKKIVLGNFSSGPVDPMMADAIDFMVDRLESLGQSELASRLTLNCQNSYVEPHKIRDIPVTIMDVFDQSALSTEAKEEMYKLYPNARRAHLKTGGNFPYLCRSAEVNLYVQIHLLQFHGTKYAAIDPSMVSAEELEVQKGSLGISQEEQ
inactive: [1] -0.128 | [2] -0.035 | [3] 0.031 | [4] -0.062 | [5] -0.02

TBC1D15 isoform 3 (UniProt Q8TC07)
inactive: [1] -0.072 | [2] 0.013 | [3] 0.045 | [4] 0.005 | [5] -0.019

TIMM29 (UniProt Q9BSF4)
inactive: [1] -0.034 | [2] 0.114 | [3] -0.026 | [4] -0.006 | [5] 0.031

SLC6A6 (UniProt P31641)
inactive: [1] -0.002 | [2] 0.065 | [3] 0.039 | [4] 0.018 | [5] 0.035

SMDT1 (UniProt Q9H4I9)
inactive: [1] 0.031 | [2] 0.018 | [3] -0.081 | [4] -0.019 | [5] 0.024

SRSF11 (UniProt Q05519)
Sequence of UniProt Q05519 (Q05519 whole entry, looked up): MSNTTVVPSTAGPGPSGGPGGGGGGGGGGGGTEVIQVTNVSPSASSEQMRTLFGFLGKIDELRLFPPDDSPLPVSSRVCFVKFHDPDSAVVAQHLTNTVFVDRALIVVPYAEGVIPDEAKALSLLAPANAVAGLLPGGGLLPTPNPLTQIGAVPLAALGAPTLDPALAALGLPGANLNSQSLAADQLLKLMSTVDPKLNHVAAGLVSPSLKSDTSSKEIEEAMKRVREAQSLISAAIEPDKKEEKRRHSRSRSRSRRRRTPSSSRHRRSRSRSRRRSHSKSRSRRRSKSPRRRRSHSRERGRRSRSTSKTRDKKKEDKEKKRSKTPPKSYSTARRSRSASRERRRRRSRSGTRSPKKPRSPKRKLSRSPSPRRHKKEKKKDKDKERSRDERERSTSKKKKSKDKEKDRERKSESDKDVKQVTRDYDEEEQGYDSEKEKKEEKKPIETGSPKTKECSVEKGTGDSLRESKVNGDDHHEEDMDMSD
inactive: [1] 0.008 | [2] 0.037 | [3] 0.044 | [4] -0.082 | [5] -0.028

SOX5 (UniProt P35711)
inactive: [1] -0.033 | [2] 0.005 | [3] -0.058 | [4] -0.018 | [5] -0.022

STAT6 (UniProt P42226)
inactive: [1] -0.02 | [2] -0.019 | [3] 0.198 | [4] 0.009 | [5] -0.015

SMPD4 isoform 4 (UniProt Q9NXE4)
inactive: [1] -0.094 | [2] 0.031 | [3] 0.043 | [4] -0.034 | [5] -0.104

SLC27A4 (UniProt Q6P1M0)
inactive: [1] -0.018 | [2] 0.095 | [3] 0.037 | [4] -0.027 | [5] -0.019

THRAP3 (UniProt Q9Y2W1)
inactive: [1] 0.09 | [2] 0.193 | [3] -0.072 | [4] 0.046 | [5] 0.028

SNX12 isoform 1 (UniProt Q9UMY4)
inactive: [1] 0.016 | [2] -0.009 | [3] 0.095 | [4] 0.026 | [5] 0.02

STIM1 (UniProt Q13586)
inactive: [1] -0.051 | [2] 0.044 | [3] 0.008 | [4] -0.014 | [5] -0.019

TJP1 (UniProt Q07157)
inactive: [1] 0 | [2] 0.028 | [3] 0.069 | [4] 0.014 | [5] 0.023

TBP (UniProt P20226)
Sequence of UniProt P20226 (P20226 whole entry, looked up): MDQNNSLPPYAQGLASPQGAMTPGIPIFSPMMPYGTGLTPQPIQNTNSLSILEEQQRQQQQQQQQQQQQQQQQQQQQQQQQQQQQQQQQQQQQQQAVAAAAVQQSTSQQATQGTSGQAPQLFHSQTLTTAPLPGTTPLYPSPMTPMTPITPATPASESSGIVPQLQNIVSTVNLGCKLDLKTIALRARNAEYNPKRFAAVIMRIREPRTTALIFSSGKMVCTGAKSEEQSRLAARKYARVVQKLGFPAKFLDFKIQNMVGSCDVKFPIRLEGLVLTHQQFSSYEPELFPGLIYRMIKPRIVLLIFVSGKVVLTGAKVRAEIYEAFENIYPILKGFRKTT
inactive: [1] 0.016 | [2] 0.314 | [3] -0.158 | [4] 0.144 | [5] 0.07

SNX9 (UniProt Q9Y5X1)
inactive: [1] -0.051 | [2] 0.019 | [3] 0.048 | [4] 0.002 | [5] 0.017

SNX6 (UniProt Q9UNH7)
inactive: [1] -0.037 | [2] 0.039 | [3] 0.053 | [4] 0.012 | [5] -0.11

SMARCA5 (UniProt O60264)
inactive: [1] -0.168 | [2] 0.063 | [3] 0.105 | [4] -0.026 | [5] -0.006

SPCS2 (UniProt Q15005)
inactive: [1] -0.011 | [2] 0.043 | [3] -0.034 | [4] -0.061 | [5] -0.031

SLC38A2 (UniProt Q96QD8)
inactive: [1] -0.006 | [2] 0.044 | [3] 0.024 | [4] -0.028 | [5] 0.035

TBC1D24 (UniProt Q9ULP9)
Sequence of UniProt Q9ULP9 (Q9ULP9 whole entry, looked up): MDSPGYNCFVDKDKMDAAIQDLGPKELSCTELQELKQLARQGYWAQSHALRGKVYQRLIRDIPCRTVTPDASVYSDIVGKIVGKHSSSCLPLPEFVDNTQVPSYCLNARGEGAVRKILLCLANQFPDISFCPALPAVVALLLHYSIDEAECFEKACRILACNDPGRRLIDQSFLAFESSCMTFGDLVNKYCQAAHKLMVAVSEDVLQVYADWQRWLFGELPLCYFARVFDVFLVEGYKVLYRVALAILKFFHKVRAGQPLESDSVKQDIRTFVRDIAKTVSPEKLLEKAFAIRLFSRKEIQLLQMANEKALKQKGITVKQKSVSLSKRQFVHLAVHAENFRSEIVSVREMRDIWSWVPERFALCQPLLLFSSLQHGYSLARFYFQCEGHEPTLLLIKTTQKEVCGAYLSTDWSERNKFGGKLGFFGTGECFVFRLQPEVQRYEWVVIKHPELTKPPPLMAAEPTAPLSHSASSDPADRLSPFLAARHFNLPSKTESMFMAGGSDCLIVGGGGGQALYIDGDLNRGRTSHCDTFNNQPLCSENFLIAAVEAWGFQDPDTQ
inactive: [1] -0.108 | [2] 0.152 | [3] 0.02 | [4] -0.029 | [5] -0.061

TBK1 (UniProt Q9UHD2)
inactive: [1] -0.014 | [2] 0.007 | [3] 0.041 | [4] 0.011 | [5] -0.049

TGFBI (UniProt Q15582)
inactive: [1] -0.115 | [2] -0.024 | [3] 0.019 | [4] -0.048 | [5] -0.08

SLC39A11 (UniProt Q8N1S5)
inactive: [1] 0.053 | [2] 0.072 | [3] 0.078 | [4] -0.323 | [5] -0.003

SMARCE1 (UniProt Q969G3)
inactive: [1] -0.156 | [2] -0.002 | [3] 0.338 | [4] 0.111 | [5] -0.051

STK39 (UniProt Q9UEW8)
inactive: [1] -0.105 | [2] -0.015 | [3] 0.034 | [4] -0.026 | [5] -0.029

TM9SF4 (UniProt Q92544)
inactive: [1] -0.038 | [2] 0.008 | [3] -0.001 | [4] -0.047 | [5] -0.032

SNX15 (UniProt Q9NRS6)
Sequence of UniProt Q9NRS6 (Q9NRS6 whole entry, looked up): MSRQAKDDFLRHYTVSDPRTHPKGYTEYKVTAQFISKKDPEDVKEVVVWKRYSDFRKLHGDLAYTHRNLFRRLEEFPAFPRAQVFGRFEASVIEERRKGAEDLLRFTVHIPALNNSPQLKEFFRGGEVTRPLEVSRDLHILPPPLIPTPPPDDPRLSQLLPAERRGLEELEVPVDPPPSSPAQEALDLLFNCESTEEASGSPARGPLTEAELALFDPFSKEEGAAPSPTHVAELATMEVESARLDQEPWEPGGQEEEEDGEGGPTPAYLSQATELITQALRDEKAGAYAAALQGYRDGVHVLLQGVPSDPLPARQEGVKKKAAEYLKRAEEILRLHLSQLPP
inactive: [1] 0.065 | [2] -0.032 | [3] 0.141 | [4] 0.279 | [5] -0.081

SURF2 (UniProt Q15527)
inactive: [1] 0.056 | [2] -0.018 | [3] 0.033 | [4] -0.047 | [5] -0.044

SP3 (UniProt Q02447)
inactive: [1] 0.018 | [2] -0.024 | [3] -0.043 | [4] 0.025 | [5] 0.009

STARD9 (UniProt Q9P2P6)
inactive: [1] -0.073 | [2] 0.147 | [3] -0.072 | [4] 0.042 | [5] -0.087

SNRNP40 (UniProt Q96DI7)
inactive: [1] 0.054 | [2] -0.023 | [3] 0.007 | [4] 0.071 | [5] 0.022

SLC35F6 (UniProt Q8N357)
inactive: [1] -0.034 | [2] -0.045 | [3] 0.064 | [4] -0.057 | [5] 0.067

SYNE1 (UniProt Q8NF91)
inactive: [1] -0.009 | [2] 0.24 | [3] 0.223 | [4] -0.018 | [5] -0.052
